Source: PubChem BioAssay (Tox21)
Records with an inconclusive call do not appear. Where a call stands in place of a potency, no number is given. Active and inactive are the calls of the source. Unless noted, the call rests on the fitted dose curve; in most records, active means well fitted curve in the direction sought with a large enough effect in the repeat runs; inconclusive means weak or mixed curves; inactive means no such curve, though single readings can be large; an effect the other way counts as inactive or inconclusive. Where a SMILES comes first, the peptide text is derived from it. [ ]: non-standard residue; d: D form. pGlu = O=C1CC[C@@H](C(=O)O)N1

Assays:
[1] = qHTS assay to identify small molecule antagonists of the estrogen related receptor (ERR) signaling pathway from Tox21 library - cell viability counter screen (AID 1224834); conditions: ERR reporter cells viability, CellTiter-Fluor, 17.5 h; series mostly up to 92.4 µM; further: nearly all actives have a fitted effect of over 30% in size
Method in brief: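 Multiplexed viability counter screen in ERR cells: 17.5 h compound exposure at 37 C, CellTiter-Fluor added, 30 min at 37 C/5% CO2, fluorescence read.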

[2] = biological target: Luciferin 4-monooxygenase (Photinus pyralis) (UniProt P08659); assay: qHTS assay to identify small molecule inhibitors of firefly luciferase (AID 1224835); further: nearly all actives have a fitted effect of over 25% in size; further: potency means the concentration at half of the fitted maximal effect; conditions: purified P. pyralis luciferase, luminescence inhibition; series mostly up to 115 µM
Chain of Luciferin 4-monooxygenase (Photinus pyralis) (P08659 whole entry, looked up): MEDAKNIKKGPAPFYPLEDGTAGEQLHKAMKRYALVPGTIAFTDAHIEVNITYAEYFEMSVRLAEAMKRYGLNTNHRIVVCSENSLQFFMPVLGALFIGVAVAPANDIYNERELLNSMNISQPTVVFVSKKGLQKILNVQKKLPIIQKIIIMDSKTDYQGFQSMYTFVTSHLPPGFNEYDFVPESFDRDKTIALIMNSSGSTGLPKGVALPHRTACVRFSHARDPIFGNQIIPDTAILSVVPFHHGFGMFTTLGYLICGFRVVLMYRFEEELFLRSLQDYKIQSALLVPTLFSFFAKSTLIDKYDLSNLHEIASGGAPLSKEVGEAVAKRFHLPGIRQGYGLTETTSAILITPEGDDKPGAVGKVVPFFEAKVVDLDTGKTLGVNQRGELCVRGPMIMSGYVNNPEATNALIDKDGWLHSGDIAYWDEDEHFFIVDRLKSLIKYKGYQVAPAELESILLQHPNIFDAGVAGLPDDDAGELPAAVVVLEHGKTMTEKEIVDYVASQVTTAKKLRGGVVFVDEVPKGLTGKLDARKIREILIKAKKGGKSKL
Method in brief: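 Inhibition of purified Photinus luciferase is measured by luminescence. Substrate levels (D-luciferin, ATP) sit at their KM values. Each compound is tested in a concentration series.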

[3] = qHTS assay to identify small molecule agonists of the constitutive androstane receptor (CAR) signaling pathway - cell viability counter screen (AID 1224836); conditions: HepG2-CYP2B6-hCAR viability, CellTiter-Fluor, 23 h, PK11195 added to every well; series mostly up to 92.4 µM; further: nearly all actives have a fitted effect of over 45% in size
Method in brief: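 Double-stable HepG2 hepatoma cells (hCAR plus CYP2B6-2.2kb) are treated for 23 h at 37 C with test compounds in 15-point concentration series. PK11195 at 0.75 uM final is co-added. Cell viability is quantified by CellTiter-Fluor.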

[4] = qHTS assay to identify small molecule antagonists of the constitutive androstane receptor (CAR) signaling pathway - cell viability counter screen (AID 1224837); conditions: HepG2-CYP2B6-hCAR viability, CellTiter-Fluor, 23 h, co-treated with 50 nM CITCO; series mostly up to 92.4 µM; further: nearly all actives have a fitted effect of over 45% in size
Method in brief: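 Read-out: CellTiter-Fluor fluorescence after 23 hr at 37 C/5% CO2. Cells: HepG2 double-stable for hCAR and CYP2B6-2.2kb. Compounds tested at 15 concentrations in the presence of CITCO, final concentration 50 nM.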

[5] = biological target: Nuclear receptor subfamily 1 group I member 3 (Homo sapiens) (UniProt Q14994); assay: qHTS assay to identify small molecule antagonists of the constitutive androstane receptor (CAR) signaling pathway (AID 1224838); conditions: HepG2-CYP2B6-hCAR luciferase, CITCO-stimulated, 24 h; series mostly up to 92.4 µM;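 further: HepG2 cells stably expressing hCAR with CYP2B6 luciferase reporter stimulated by CITCO; nearly all actives have a fitted effect of over 40% in size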
Chain of Nuclear receptor subfamily 1 group I member 3 (Homo sapiens) (Q14994 whole entry, looked up): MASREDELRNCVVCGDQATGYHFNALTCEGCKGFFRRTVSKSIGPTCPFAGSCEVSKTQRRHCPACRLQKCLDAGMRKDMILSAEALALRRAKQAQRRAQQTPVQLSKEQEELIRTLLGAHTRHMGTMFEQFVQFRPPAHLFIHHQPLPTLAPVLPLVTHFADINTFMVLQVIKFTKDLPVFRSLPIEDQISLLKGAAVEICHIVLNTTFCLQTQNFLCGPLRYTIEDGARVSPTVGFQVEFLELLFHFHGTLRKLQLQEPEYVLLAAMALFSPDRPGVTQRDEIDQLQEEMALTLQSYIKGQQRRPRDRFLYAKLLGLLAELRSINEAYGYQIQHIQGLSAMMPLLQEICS
Method in brief: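 Read-out: ONE-Glo luciferase luminescence after 30 min at room temperature. HepG2-CYP2B6-hCAR double-stable cells, compounds in 15-point titration plus 50 nM CITCO final, 24 h at 37 C/5% CO2.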

[6] = biological target: Nuclear receptor subfamily 1 group I member 3 (Homo sapiens) (UniProt Q14994); assay: qHTS assay to identify small molecule agonists of the constitutive androstane receptor (CAR) signaling pathway (AID 1224839); conditions: HepG2 hCAR CYP2B6-luciferase, agonist mode, 24 h; series mostly up to 92.4 µM; further: nearly all actives have a fitted effect of over 15% in size; further: potency means the concentration at half of the fitted maximal effect
Method in brief: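 Readout: firefly luciferase luminescence via ONE-Glo. System: HepG2 double-stable for hCAR and CYP2B6-2.2kb. Conditions: 15-point compound titration, PK11195 at 0.75 uM final, 24 h incubation.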

[7] = qHTS assay to identify small molecule antagonists of the estrogen related receptor signaling pathway with the pleiotropic PPARgamma coactivator (PGC) from Tox21 10K library - cell viability counter screen (AID 1224840; active means well fitted cell-killing curve with a large enough effect in the repeat runs, not every such curve was filed as active; further: nearly all actives have a fitted effect of over 40% in size); conditions: PGC/ERR reporter cells viability, CellTiter-Fluor, 17.5 h; series mostly up to 92.4 µM
Method in brief: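 Fluorescence read-out of CellTiter-Fluor viability reagent, added after cells had been exposed to compound in DMSO for 17.5 h at 37 C; 30 min development at 37 C/5% CO2. Cells: PGC/ERR line, 2,000/well.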

[8] = qHTS assay to identify small molecule antagonists of the retinoid acid receptor (RAR) signaling pathway - cell viability counter screen (AID 1159551); conditions: C3RL4 cells viability, ATP luminescence (CellTiter-Glo), 6 h; series mostly up to 92.4 µM; further: nearly all actives have a fitted effect of over 35% in size
Method in brief: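 C3RL4 RARE-luciferase line; cpds + retinol 1 uM final, 6 h, 37 C/5% CO2; CellTiter-Glo ATP luminescence, 30 min RT.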

[9] = qHTS assay to identify small molecule antagonists of the retinoic acid receptor (RAR) signaling pathway (AID 1159552; further: nearly all actives have a fitted effect of over 50% in size); conditions: C3RL4 RARE luciferase reporter, retinol-stimulated, 6 h; series mostly up to 92.4 µM
Method in brief: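 Antagonism of retinol-induced RARE reporter activity was measured in C3RL4 cells. Exposure to compounds and 1 uM final retinol lasted 6 hr at 37 C, with luminescence as endpoint.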

[10] = qHTS assay to identify small molecule agonists of the retinoic acid receptor (RAR) signaling pathway (AID 1159553); conditions: C3RL4 RARE luciferase reporter, agonist, 6 h; series mostly up to 73.3 µM; further: potency means the concentration at half of the fitted maximal effect
Method in brief: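 RARE-luc C3RL4 cells; overnight attachment 37 C/5% CO2; compound (DMSO) 6 hr; luciferase reagent, 30 min RT; luminescence read-out.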

[11] = biological target: Thyrotropin receptor (Homo sapiens) (UniProt P16473); assay: qHTS assay to identify small molecule agonists of the thyroid stimulating hormone receptor (TSHR) signaling pathway (AID 1224843; calls by dose curve; further: nearly all actives have a fitted effect of over 45% in size); conditions: TSHR-HEK293 cells, cAMP HTRF, agonist mode, 30 min; series mostly up to 92.4 µM
Chain of Thyrotropin receptor (Homo sapiens) (P16473 whole entry, looked up): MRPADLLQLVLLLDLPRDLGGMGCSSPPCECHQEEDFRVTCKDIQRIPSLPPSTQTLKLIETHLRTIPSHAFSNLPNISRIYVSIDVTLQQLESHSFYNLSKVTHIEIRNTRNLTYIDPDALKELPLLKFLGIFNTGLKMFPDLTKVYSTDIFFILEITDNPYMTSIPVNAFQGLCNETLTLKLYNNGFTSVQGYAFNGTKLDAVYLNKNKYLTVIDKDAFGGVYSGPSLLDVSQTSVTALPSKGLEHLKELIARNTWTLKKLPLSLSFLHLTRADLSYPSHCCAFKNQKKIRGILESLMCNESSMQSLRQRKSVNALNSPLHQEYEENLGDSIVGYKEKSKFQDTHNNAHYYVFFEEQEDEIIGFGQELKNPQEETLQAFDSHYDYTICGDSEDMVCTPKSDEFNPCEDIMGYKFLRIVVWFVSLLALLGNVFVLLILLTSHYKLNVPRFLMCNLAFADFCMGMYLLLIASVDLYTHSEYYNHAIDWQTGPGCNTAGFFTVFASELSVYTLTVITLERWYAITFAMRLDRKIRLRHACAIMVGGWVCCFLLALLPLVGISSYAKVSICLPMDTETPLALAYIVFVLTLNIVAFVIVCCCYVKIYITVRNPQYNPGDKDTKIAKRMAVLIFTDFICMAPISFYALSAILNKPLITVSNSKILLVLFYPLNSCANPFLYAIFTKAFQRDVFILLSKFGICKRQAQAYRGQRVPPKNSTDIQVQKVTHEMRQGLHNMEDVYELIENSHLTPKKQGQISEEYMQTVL
Method in brief: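 Agonist activity read as cAMP rise via d2/cryptate HTRF competition, 1 h room-temperature detection, in HEK293 cells expressing TSHR. Fifteen-point titrations, each run in triplicate, with a 30 min room-temperature incubation beforehand.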

[12] = qHTS assay to identify small molecule antagonists of the estrogen related receptor signaling pathway with the pleiotropic PPARgamma coactivator (PGC) from Tox21 10K library (AID 1224841; call rule not given here; further: actives are mostly falling curves and most rising ones were filed inactive; nearly all actives have a fitted effect of over 50% in size); conditions: PGC/ERR reporter cell line, ONE-Glo luciferase, 18 h; series mostly up to 92.4 µM
Method in brief: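 Luminescence read-out (One-Glo luciferase reagent, 30 min at room temperature) from PGC/ERR cells exposed to DMSO-dissolved test compounds for 18 h at 37 C; cells, 2,000 per well, had been preincubated 6 h before compound transfer.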

[13] = qHTS assay to identify small molecule agonists of the estrogen related receptor signaling pathway with the pleiotropic PPARgamma coactivator (PGC) from Tox21 10K library (AID 1224842); conditions: PGC/ERR reporter cell line, luciferase ONE-Glo, 18 h; series mostly up to 92.4 µM; further: nearly all actives have a fitted effect of over 15% in size
Method in brief: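 Luminescence from One-Glo (30 min, room temperature) measured after PGC/ERR cells had 18 h at 37 C with pinned compound (23 nL in DMSO). Cells had been seeded at 2,000 per well and pre-incubated 6 h.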

In the case of `C[C@@H]1C[C@H]2[C@@H]3C[C@H](F)C4=CC(=O)C(Cl)=C[C@]4(C)[C@@]3(F)[C@@H](O)C[C@]2(C)[C@@]1(O)C(=O)CO`, the Potency [1] is reported as “inactive”, the Potency [2] is reported as “inactive” and the outcome [3] is reported as “inactive”. For the same molecule, the outcome [4] was “inactive”, the Potency [5] was “inactive” and the Potency [6] was “inactive”. For the same molecule, the outcome [7] was “inactive”.
In the case of `O=C1c2ccccc2C(=O)c2cc(O)ccc21`, the outcome [8] is reported as “inactive”, the Potency [9] is reported as “inactive” and the Potency [10] is reported as 17.2 µM (active). For the same molecule, the Potency [2] was 28.3 µM (active), the outcome [3] was “inactive” and the outcome [4] was “inactive”. The Potency [5] was “inactive”, the Potency [6] was 54.5 µM (active) and the outcome [7] was “inactive”. The Potency [11] was “inactive”.
With `CC[N+](C)(CC)CCOC(=O)C1c2ccccc2Oc2ccccc21` the outcome [8] was “inactive”, the Potency [10] was “inactive” and the Potency [1] was “inactive”. For the same molecule, the Potency [2] was “inactive”, the outcome [3] was “inactive” and the outcome [4] was “inactive”. For the same molecule, the outcome [7] was “inactive”.
With `CCCCCCCCCCCCSC` the outcome [8] was “inactive”, the Potency [1] was “inactive” and the Potency [2] was “inactive”. For the same molecule, the outcome [3] was “inactive”, the outcome [4] was “inactive” and the Potency [5] was “inactive”. The outcome [7] was “inactive” and the Potency [11] was “inactive”.
For `O=S(=O)(O)c1cccc(S(=O)(=O)O)c1`, the outcome [8] was “inactive”, the Potency [9] was “inactive” and the Potency [1] was “inactive”. The Potency [2] was “inactive”, the outcome [3] was “inactive” and the outcome [4] was “inactive”. For the same molecule, the Potency [5] was “inactive”, the Potency [6] was “inactive” and the outcome [7] was “inactive”. The Potency [12] was “inactive”, the Potency [13] was “inactive” and the Potency [11] was “inactive”.
In the case of `Nc1ccccn1`, the outcome [8] is reported as “inactive”, the Potency [9] is reported as “inactive” and the Potency [10] is reported as “inactive”. The Potency [1] was “inactive”, the outcome [3] was “inactive” and the outcome [4] was “inactive”. For the same molecule, the Potency [5] was “inactive”, the Potency [6] was “inactive” and the outcome [7] was “inactive”.
For `CCCOC(=O)CC`, the outcome [8] was “inactive”, the Potency [1] was “inactive” and the Potency [2] was “inactive”. The outcome [3] was “inactive”, the outcome [4] was “inactive” and the Potency [5] was “inactive”. For the same molecule, the Potency [6] was “inactive”, the outcome [7] was “inactive” and the Potency [11] was “inactive”.
For `CC(C)(C)c1ccc(-c2ccc(C(C)(C)C)cc2)cc1`, the outcome [8] was “inactive”, the Potency [9] was “inactive” and the Potency [1] was “inactive”. For the same molecule, the Potency [2] was “inactive”, the outcome [3] was “inactive” and the outcome [4] was “inactive”. For the same molecule, the Potency [5] was “inactive”, the Potency [6] was “inactive” and the outcome [7] was “inactive”. For the same molecule, the Potency [12] was “inactive” and the Potency [13] was “inactive”.
In the case of `CCNC(=O)[C@@H]1CCCN1C(=O)[C@H](CCCN=C(N)N)NC(=O)[C@H](CC(C)C)NC(=O)CNC(=O)[C@H](Cc1ccc(O)cc1)NC(=O)[C@H](CO)NC(=O)[C@H](Cc1c[nH]c2ccccc12)NC(=O)[C@H](Cc1cnc[nH]1)NC(=O)[C@@H]1CCC(=O)N1` ([pGlu]HWSYGLRP-NHEt), the outcome [8] is reported as “inactive”, the Potency [9] is reported as “inactive” and the Potency [1] is reported as “inactive”. The Potency [2] was “inactive”, the outcome [3] was “inactive” and the outcome [4] was “inactive”. For the same molecule, the Potency [5] was “inactive”, the Potency [6] was “inactive” and the outcome [7] was “inactive”. For the same molecule, the Potency [12] was “inactive”, the Potency [13] was “inactive” and the Potency [11] was “inactive”.
In the case of `C=COC(=O)C(C)(CC)CCC(C)C` (stereo not drawn), the outcome [8] is reported as “inactive”, the Potency [1] is reported as “inactive” and the Potency [2] is reported as “inactive”. The outcome [3] was “inactive”, the outcome [4] was “inactive” and the Potency [5] was “inactive”. The Potency [6] was “inactive” and the outcome [7] was “inactive”.
